In the supplement of paper PMC6089552:
Out of some 3,200 compounds screened, about 300 (9.4%) showed activity. The list comes from a sample in which actives are over-represented; it also holds similar structures and randomly drawn compounds.

Test system: A673/TR/shEF
Test: cell viability (LOESS-normalised, relative to median of negative controls) (log2 ratio); higher = more viable cells (less compound effect), active = hit call of the paper (over 3 MAD below the median)
Conditions: treatment time: 72 h
Summary of the method: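 A673/TR/shEF Ewing sarcoma cells were plated at 1,500 per well in 384-well plates and cultured with or without doxycycline, added 24 h before compounds, to induce EWS-FLI1 shRNA knockdown. Library compounds at two or more concentrations, alongside DMSO controls, were applied for three days. Cell viability was measured by CellTiter-Glo luminescence on an Envision reader. Readings were LOESS-corrected per plate, divided by the median of negative controls and log2-transformed, and hits were wells lying at least three median absolute deviations from the median of all screened wells.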

[1] = 0.103 µM, library screen: screen3, EWS-FLI1 expression: high (no doxycycline)
[2] = 0.103 µM, library screen: screen3, EWS-FLI1 expression: low (doxycycline-induced shRNA knockdown)
[3] = 0.308 µM, library screen: screen3, EWS-FLI1 expression: high (no doxycycline)
[4] = 0.308 µM, library screen: screen3, EWS-FLI1 expression: low (doxycycline-induced shRNA knockdown)
[5] = 0.926 µM, library screen: screen3, EWS-FLI1 expression: high (no doxycycline)
[6] = 0.926 µM, library screen: screen3, EWS-FLI1 expression: low (doxycycline-induced shRNA knockdown)
[7] = 2.8 µM, library screen: screen3, EWS-FLI1 expression: high (no doxycycline)
[8] = 2.8 µM, library screen: screen3, EWS-FLI1 expression: low (doxycycline-induced shRNA knockdown)
[9] = 8.3 µM, library screen: screen3, EWS-FLI1 expression: high (no doxycycline)
[10] = 8.3 µM, library screen: screen3, EWS-FLI1 expression: low (doxycycline-induced shRNA knockdown)
[11] = 25 µM, library screen: screen3, EWS-FLI1 expression: high (no doxycycline)
[12] = 25 µM, library screen: screen3, EWS-FLI1 expression: low (doxycycline-induced shRNA knockdown)
[13] = 0.25 µM, library screen: screen1, EWS-FLI1 expression: high (no doxycycline)
[14] = 0.25 µM, library screen: screen1, EWS-FLI1 expression: low (doxycycline-induced shRNA knockdown)
[15] = 2.5 µM, library screen: screen1, EWS-FLI1 expression: high (no doxycycline)
[16] = 2.5 µM, library screen: screen1, EWS-FLI1 expression: low (doxycycline-induced shRNA knockdown)
[17] = 0.25 µM, library screen: screen2, EWS-FLI1 expression: high (no doxycycline)
[18] = 0.25 µM, library screen: screen2, EWS-FLI1 expression: low (doxycycline-induced shRNA knockdown)
[19] = 2.5 µM, library screen: screen2, EWS-FLI1 expression: high (no doxycycline)
[20] = 2.5 µM, library screen: screen2, EWS-FLI1 expression: low (doxycycline-induced shRNA knockdown)

Measured: cell viability (log2)

C[N+]1(C)[C@@H]2CC(OC(=O)C(O)(c3cccs3)c3cccs3)C[C@H]1[C@@H]1O[C@@H]12 (stereo not given in full)
inactive: [1] -0.0419 | [2] -0.0363 | [3] -0.000855 | [4] 0.0413 | [5] 0.0247 | [6] 0.0262 | [7] 0.0531 | [8] 0.0434 | [9] 0.0573 | [10] 0.11 | [11] 0.0805 | [12] 0.115

Cc1occc(=O)c1C=CO
inactive: [13] 0.064 | [14] 0.0191 | [15] 0.188 | [16] 0.0363

CC1(C)S[C@@H]2[C@H](NC(=O)[C@H](N)c3ccc(O)cc3)C(=O)N2[C@H]1C(=O)O
inactive: [1] 0.0884 | [2] 0.104 | [13] 0.0883 | [14] 0.0656 | [3] -0.0334 | [4] 0.0742 | [5] 0.0733 | [6] 0.103 | [15] 0.14 | [16] 0.178 | [7] -0.017 | [8] 0.0291 | [9] 0.0293 | [10] 0.106 | [12] -0.0237
active: [11] -0.676

CC1(C)S[C@@H]2[C@H](NC(=O)[C@H](N)c3ccccc3)C(=O)N2[C@H]1C(=O)O
inactive: [13] 0.0882 | [14] 0.14 | [15] 0.142 | [16] 0.206

CC1(C)S[C@@H]2[C@H](NC(=O)C(C(=O)O)c3ccccc3)C(=O)N2[C@H]1C(=O)O (stereo not given in full)
inactive: [13] 0.137 | [14] 0.0878 | [15] 0.243 | [16] 0.131

CC(=O)N1CCC[C@H]1C(=O)O
inactive: [13] 0.138 | [14] 0.0212 | [15] 0.184 | [16] 0.0486

C=C1c2cc(OC)ccc2NC(=O)N1c1ccccc1
inactive: [13] 0.0622 | [14] 0.09 | [15] 0.104 | [16] 0.0838

CC(C)NC[C@H](O)c1ccc(O)c(O)c1
inactive: [17] 0.15 | [18] 0.0965 | [19] 0.0541 | [20] 0.0273

COC(=O)C[C@H]1C(C)(C)[C@@H](OC(C)=O)[C@@H]2CC3=C4CC(=O)O[C@@H](c5ccoc5)[C@]4(C)CC[C@@H]3[C@@]1(C)C2=O
inactive: [13] 0.0358 | [14] 0.0144 | [15] 0.0778 | [16] 0.108

Oc1ccc(/C=C/c2cc(O)cc(O)c2)cc1
active: [17] -1.5 | [18] -1.81 | [19] -2.99 | [20] -3.07 | [11] -0.23
inactive: [1] 0.0131 | [2] 0.0367 | [13] 0.0839 | [14] 0.0347 | [3] -0.0479 | [4] 0.0776 | [5] 0.0102 | [6] 0.0306 | [15] 0.127 | [16] 0.2 | [7] -0.00513 | [8] 0.017 | [9] -0.0335 | [10] 0.0785 | [12] 0.0525

Oc1cc(O)cc(/C=C/c2ccc(O)c(O)c2)c1
active: 25 µM, library screen: screen1, EWS-FLI1 expression: high (no doxycycline) -0.42
inactive: 0.025 µM, library screen: screen1, EWS-FLI1 expression: high (no doxycycline) 0.0929 | 0.025 µM, library screen: screen1, EWS-FLI1 expression: low (doxycycline-induced shRNA knockdown) 0.00184 | [13] 0.117 | [14] 0.0696 | [17] -0.0238 | [18] 0.0864 | [15] 0.0516 | [16] 0.151 | [19] 0.187 | [20] 0.0106 | 25 µM, library screen: screen1, EWS-FLI1 expression: low (doxycycline-induced shRNA knockdown) 0.162

COc1cc(/C=C/CO)ccc1O
inactive: [13] 0.0482 | [14] 0.111 | [15] 0.0791 | [16] 0.0869

Oc1cc(O)cc(/C=C/c2ccccc2)c1
inactive: [13] 0.0674 | [14] 0.00318 | [15] 0.07 | [16] 0.0614

O=c1cc(O)cc(/C=C/c2ccc(O)c(O)c2)o1
inactive: [17] 0.159 | [18] 0.05 | [19] 0.0405 | [20] 0.104

COc1cc(O)cc(/C=C/c2ccccc2)c1
inactive: [13] 0.0443 | [14] 0.0713 | [15] 0.167 | [16] 0.125

C=C1CC/C=C(/C)CC[C@@H]2[C@@H]1CC2(C)C
inactive: [13] 0.102 | [14] 0.0257 | [15] 0.165 | [16] 0.118

CC1(C)CC[C@]2(C(=O)O)[C@H](O)C[C@]3(C)C(=CC[C@@H]4[C@@]5(C)CC[C@H](O)C(C)(C)[C@@H]5CC[C@]43C)[C@@H]2C1
inactive: [13] 0.0739 | [14] 0.0342 | [15] 0.0945 | [16] 0.121

CC1(C)C(=O)CCC2(C)C1CC(O)C1(C)C2CCC2(C)C(c3ccoc3)OC(=O)C3OC321 (stereo not given)
inactive: [13] 0.0271 | [14] -0.0613 | [15] 0.1 | [16] -0.017

NC(N)=NCCSSCCN=C(N)N
inactive: [17] 0.208 | [18] 0.0937 | [19] 0.0577 | [20] 0.063

O=c1cccc2ccc(O)c(O)c2c1O
inactive: [13] 0.0319 | [14] -0.0442 | [15] 0.142 | [16] -0.0155

COc1cc(Cc2cnc(N)nc2N)cc(OC)c1OC
inactive: [13] 0.149 | [14] 0.184 | [15] 0.204 | [16] 0.321
active: [17] -0.215 | [18] -0.0762 | [19] -1.67 | [20] -2.59

COc1cc(O)cc(OC)c1OC
inactive: [13] 0.0343 | [14] 0.0156 | [15] 0.173 | [16] 0.0956

COc1ccc(CN2CCN(Cc3cc(OC)c(OC)c(OC)c3)CC2)cc1
inactive: [13] 0.174 | [14] 0.0733 | [15] 0.142 | [16] -0.0868

COc1ccc(-c2coc3cc(OC)cc(O)c3c2=O)cc1
inactive: [13] 0.0141 | [14] 0.0676 | [15] 0.102 | [16] 0.184

COc1cc(CN2CCN(Cc3ccco3)CC2)cc(OC)c1
inactive: [13] -0.0146 | [14] 0.0935 | [15] 0.0118 | [16] 0.0977

CCCS(=O)(=O)Nc1ccc(F)c(C(=O)c2c[nH]c3ncc(-c4ccc(Cl)cc4)cc23)c1F
active: [11] -0.179
inactive: [1] 0.0151 | [2] 0.0756 | [3] -0.0936 | [4] 0.103 | [5] -0.131 | [6] 0.105 | [7] -0.159 | [8] 0.126 | [9] -0.177 | [10] 0.106 | [12] 0.0931
